Screening results (PubChem BioAssay)
CBFb-RUNX1 inh = inhibitors of human CBF-beta and RUNX1 interaction | Q01196+Q13951 | AlphaScreen CBFb-His/RUNX1-biotin binding, biochemical | Potency, µM (top dose mostly 59.8 µM), for inactives: at the highest dose activity, negative = inhibition, most hits filed as inhibitors | 230,000 tested, under 10 active | AID 1477; active = well fitted curve in the direction sought with a large enough effect; inconclusive = small, poorly fitted or top-dose-only effect, or effect the other way, or another doubt; inactive = no such curve, though single readings can be large or run the other way; also: % of control where 0% means no effect
Target sequence (Q01196 whole entry, looked up): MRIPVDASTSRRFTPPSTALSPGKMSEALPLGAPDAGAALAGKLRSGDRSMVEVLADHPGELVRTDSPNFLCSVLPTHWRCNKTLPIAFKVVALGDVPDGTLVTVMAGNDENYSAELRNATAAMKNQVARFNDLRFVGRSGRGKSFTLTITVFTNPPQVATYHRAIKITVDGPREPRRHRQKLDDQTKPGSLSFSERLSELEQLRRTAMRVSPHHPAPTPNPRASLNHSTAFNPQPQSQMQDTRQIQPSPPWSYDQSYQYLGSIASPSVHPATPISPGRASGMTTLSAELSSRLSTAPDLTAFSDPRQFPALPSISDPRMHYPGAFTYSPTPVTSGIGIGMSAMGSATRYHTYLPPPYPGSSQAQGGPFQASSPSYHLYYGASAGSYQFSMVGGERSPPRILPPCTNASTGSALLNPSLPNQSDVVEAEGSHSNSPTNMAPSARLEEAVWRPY
Target sequence (Q13951 whole entry, looked up): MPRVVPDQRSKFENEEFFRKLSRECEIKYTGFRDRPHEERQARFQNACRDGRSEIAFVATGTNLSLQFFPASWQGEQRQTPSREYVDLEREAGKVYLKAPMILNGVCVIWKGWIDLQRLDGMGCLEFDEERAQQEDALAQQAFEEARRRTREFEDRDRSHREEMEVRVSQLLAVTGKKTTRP
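Room-temperature protein-protein interaction test with 30 nM each of His-tagged CBF-beta and biotinylated RUNX1, 15 min with compound, then 90 min with nickel plus streptavidin beads. Signal read in AlphaScreen mode.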
ClpP mod = qHTS Assay for Activators of ClpP. ATP-dependent Clp protease proteolytic subunit (Bacillus subtilis (strain 168)), P80244. AID 651965, 2013. 1.9% of 340,000 active. Potency, µM (highest dose often 57.5 µM), for inactives: at the highest dose activity change, negative = active. purified B. subtilis ClpP, FRET peptide cleavage, 20 min; active = well fitted falling curve with a large enough effect; inconclusive = small, poorly fitted or top-dose-only effect; inactive = no such curve, though single readings can be large or run the other way; also: potency is read from the fitted curve at half-maximal effect; the source files actives as falling curves though it sought activators and does not explain the sign; nearly all actives have a fitted effect of over 65% in size
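FRET quenching reversal measured ClpP activation: 10 microg/mL B. subtilis ClpP at pH 8 with the FRET-FV decapeptide, read at 430 nm after 320 nm excitation. The 20-min minus 0-min signal was scaled between DMSO/no-enzyme wells and ADEP (5.8 microM final).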
MBNL1 CUG block = inhibitors of human MBNL1 binding to CUG repeat RNA; Q9NR56; TR-FRET MBNL1-His/biotin-(CUG)12 binding, 665/545 ratio; Potency, µM (titrated, usually from 57.5 µM), inactives show at the highest dose activity change, negative = inhibition, hits mostly inhibitors; 0.036% of 280,000 active; AID 2675; active = well fitted inhibition curve with a large enough effect in the signal ratio, with a control signal flat, not every such curve was filed as active; inconclusive = small, poorly fitted or top-dose-only effect, or effect the other way, or a change in a side signal; inactive = no such curve, though single readings can be large or run the other way; the % refers to the signal ratio; also: potency is read from the fitted curve at half-maximal effect; % is scaled to controls: 0 for no effect and ±100 for the full control effect
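Compound titration spanned 92 nM–58 uM against the MBNL1-His/biotin-(CUG)12 complex. After 60 min at room temperature with 5 nM streptavidin-XL665 and 0.055 ng/ul terbium anti-His, ratiometric 665/545 nm emission (Ex 340 nm) normalized to controls.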
Rango-impB inh = Rango-importin beta binding inhibition. Q14974. Rango CFP/YFP FRET sensor + importin beta, 45 min. Potency, µM (titrated, usually from 92.2 µM), without a hit: top-dose inhibition of complex formation. 0.031% of 340,000 active. AID 540263;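 also: potency is read from the fitted curve at half-maximal effect; 0% = DMSO wells and 100% = buffer wells lacking importin beta; nearly all actives have a fitted effect of over 15% in size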
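FRET biosensor (snurportin 1 IBB flanked by EYFP and cerulean), 50 nM, with compound 5 min, then 0.125 microM importin beta in PBS, 1 mM DTT, 0.02% Tween-20, 0.1% BSA. CFP/YFP ratio read after 45 min at room temperature; pre-read flags interference.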
Rango release inh = inhibition of RanGTP-driven Rango-importin beta dissociation. O95149+P62826. 0.071% of 340,000 active. Biochemical FRET Rango-importin beta, RanGTP-induced dissociation. Potency, µM (series often up to 46.1 µM), inactives show top-dose activity change, negative = inhibition. AID 540253; also: potency is read from the fitted curve at half-maximal effect; % of control where 0% means no effect; nearly all actives have a fitted effect of over 45% in size
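Recombinant Rango FRET biosensor (EYFP–snurportin 1 IBB–cerulean CFP10) at 0.1 uM premixed with 0.25 uM importin beta in PBS, 1 mM DTT, 0.02% Tween-20, 0.1% BSA. Compound added 5 min; RanGTP-RCC1 (0.6 uM Ran, 2 mM GTP, 0.2 uM RCC1) then triggers release, read at 45 min.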
Starred values were filed as active, the others as inactive. Only a selection was taken, and hits are over-represented in it overall. Unless noted, calls follow the shape of the full dose curve.

C=CCOc1c(CNc2cccc(C(=O)O)c2)cccc1OC was read as CBFb-RUNX1 inh 3.4%, ClpP mod 25.1µM*, MBNL1 CUG block 2.3%, Rango-impB inh -5.1% and Rango release inh -2.5%.
Screening CCC(C)NC(=O)c1ccc2nc(CCc3ccccc3)oc2c1 (stereo unspecified) returned ClpP mod -1.7%.
`CCN1CCCC1Cn1cnc2c([nH]c3ccc(Cl)cc32)c1=O` (stereo unspecified) gave CBFb-RUNX1 inh 5.2%, ClpP mod -22.9%, MBNL1 CUG block 21.5%, Rango-impB inh -0.6% and Rango release inh 3.8%.
Screening Cc1cc(N=Cc2c(O)n(-c3ccc(C)c(C)c3)c(=O)c3ccccc23)no1 returned CBFb-RUNX1 inh 4.2% and MBNL1 CUG block 3.3%.
`CCOC(=O)c1ccc(Nc2nc(-c3cccnc3)nc3ccccc23)cc1` gave CBFb-RUNX1 inh -3.2%, ClpP mod 28.2µM*, MBNL1 CUG block 10.8%, Rango-impB inh -2.2% and Rango release inh 3.6%.
`CC1=C(C(=O)Nc2cc(C)ccn2)C(c2ccc(C)cc2)C2=C(CCCC2=O)N1` (stereo unspecified) gave CBFb-RUNX1 inh 5.2%, ClpP mod 28.2µM*, MBNL1 CUG block 10.1%, Rango-impB inh inconclusive and Rango release inh inconclusive.
Screening Cc1ccnc2ccccc12 returned ClpP mod -2.2%.
Screening CCOc1cc(S(=O)(=O)NCCc2ccc(OC)c(OC)c2)c(OCC)cc1-n1cnnn1 returned CBFb-RUNX1 inh 4.1%, ClpP mod -2.3%, MBNL1 CUG block -0.5%, Rango-impB inh -2.5% and Rango release inh -0.3%.
`O=C(NCc1ccc(Cl)cc1)c1cc2c(s1)-c1ccccc1SC2` gave ClpP mod 31.6µM*.
Screening O=C(O)CC(C(=O)O)c1cn(Cc2ccccc2)c2ccccc12 (stereo unspecified) returned CBFb-RUNX1 inh -20.3%, ClpP mod 28.2µM*, MBNL1 CUG block -8.0%, Rango-impB inh 2.2% and Rango release inh -3.3%.
`CCCn1cnc2cc(NCc3cccc(OC)c3)ccc21` gave CBFb-RUNX1 inh 1.5%, ClpP mod 28.2µM*, MBNL1 CUG block 4.7%, Rango-impB inh 0.3% and Rango release inh -8.2%.
For O=C(N/N=C/c1cn(-c2ccccc2)nc1-c1cccs1)c1ccccc1F the results were CBFb-RUNX1 inh -15.3%, ClpP mod inconclusive, MBNL1 CUG block 12.5%, Rango-impB inh -0.2% and Rango release inh 10.4%.
For CCOc1ccc(-c2cc(C(=O)NC(C)c3ccccc3)c3ccccc3n2)cc1 (stereo unspecified) the results were ClpP mod 4.1%.
CCC(C)CC(C)CC(C)C(=O)/C=C(/O)C(C)CC(C)C/C=C/C(C)C(O)C(C)C(O)CC1CCC(C)(C)O1 (stereo unspecified) was read as CBFb-RUNX1 inh 11.3%.
CCN(CC)C(=O)CSc1nc2nc(C)cc(C)c2c(=O)[nH]1 was read as CBFb-RUNX1 inh 2.4%, ClpP mod 25.1µM*, MBNL1 CUG block -28.4%, Rango-impB inh 2.7% and Rango release inh -13.7%.
For COc1ccc(OC)c(CCNC(=O)c2ccc3c(c2)N(Cc2ccc(C)cc2)CCS3)c1 the results were ClpP mod 4.6%.
Screening COc1ccccc1CNc1ncnc2c1c(-c1ccccc1)cn2-c1cccc(C)c1 returned ClpP mod 28.2µM*.
For COc1ccc2oc(C(=O)OCC(=O)N(C)C3CCS(=O)(=O)C3)c(C)c2c1 (stereo unspecified) the results were ClpP mod 10µM*, Rango-impB inh 1.2% and Rango release inh -15.2%.
CCOC(=O)c1cnn(-c2nc3c(C)cccc3s2)c1C(F)(F)F was read as CBFb-RUNX1 inh 14.6%, ClpP mod 28.2µM*, MBNL1 CUG block -2.3%, Rango-impB inh -0.4% and Rango release inh -1.5%.
`CCN(CC)CCCNc1nc2cc(OC)c(OC)cc2c2nc(-c3ccccc3)nn12` gave CBFb-RUNX1 inh -0.4%, ClpP mod 31.6µM*, MBNL1 CUG block -7.8%, Rango-impB inh -0.1% and Rango release inh 4.9%.
Screening C[n+]1cccc(Br)c1 returned ClpP mod -1.3%.
For CN1CC[n+]2cnc3ccccc3c21 the results were CBFb-RUNX1 inh 12.5%, ClpP mod 28.2µM*, MBNL1 CUG block -4.3%, Rango-impB inh -0.7% and Rango release inh 0.5%.
Screening CCN(CC)C(=O)Oc1ccc(Br)cc1C(=O)Nc1ccc(F)cc1F returned CBFb-RUNX1 inh 11.8%, ClpP mod 31.6µM*, MBNL1 CUG block -2.6%, Rango-impB inh 1.9% and Rango release inh 25.1%.
For COc1ccc(NC(=O)CNC(=O)Cn2ccc3ccccc3c2=O)cc1OC the results were ClpP mod -2.4%.
`COc1ccc(-n2c(SCC(=O)NCC3CCCO3)nc3c([nH]c4ccccc43)c2=O)cc1` (stereo unspecified) gave MBNL1 CUG block 5.6%, Rango-impB inh 0.1% and Rango release inh -1.8%.
For COCCn1nnnc1C(c1cc2c(C)cc(C)cc2[nH]c1=O)N1CCCCCC1 (stereo unspecified) the results were CBFb-RUNX1 inh 3.2%, ClpP mod -28.1%, MBNL1 CUG block inconclusive, Rango-impB inh inconclusive and Rango release inh -18.3%.
Screening CCOC(=O)C1CCN(C(=O)c2cnn3c(C)cc(C)nc23)CC1 returned CBFb-RUNX1 inh -0.5%, ClpP mod 31.6µM*, MBNL1 CUG block 0.1%, Rango-impB inh 0.6% and Rango release inh -0.9%.
Screening COc1ccc(-c2cc(=O)oc3c4c(ccc23)OCN(Cc2ccccc2)C4)cc1 returned ClpP mod -6.8%.
For CCOc1ccc(NC(=O)COc2ccc(C(=O)NCc3cccnc3)cc2OC)cc1 the results were ClpP mod 0.4%, Rango-impB inh 5.2% and Rango release inh 0.366µM*.
CCOC(=O)c1sc(Nc2nc3c(F)cccc3s2)cc1C was read as CBFb-RUNX1 inh -6.9%, ClpP mod 8.91µM*, Rango-impB inh inconclusive and Rango release inh inconclusive.
For CCN(CC)CCNC(=O)c1cc2c(s1)-c1ccccc1SC2 the results were ClpP mod inconclusive, MBNL1 CUG block inconclusive, Rango-impB inh -2.6% and Rango release inh 12.7%.
